# Test results as given in PubChem BioAssay (NCI).
# About 83,000 compounds went through this panel and 20% of them were active in at least one assay; those are over-represented in the sample as a whole.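 How to read the values: 0–100, growth inhibition (40 = 60% inhibited); 0, no net growth; -100 to 0, cell death (-40 = 40% of starting cells died; -100 = all dead).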 Active and inactive are the calls of the source.
# System: OVCAR-5 ovarian
# Assay: NCI-60 one-dose screen, 48 h (100 = growth as untreated, 0 = no growth, -100 = all killed)
# Conditions: 10 µM unless noted
# Protocol: Growth inhibition of the OVCAR-5 human tumor cell line is measured as a screen for anti-cancer activity. Cells are grown in 96 well plates and exposed to the test compound for 48 hours. Compounds are tested at a single concentration, which is 10^-5 M for most compounds. The reported endpoint is percent growth (GI% or GIPRCNT), where numbers from 0 - 100% represent growth inhibition, and numbers from -100% - 0 represent cell death. For example, a value of 40 represents 60% growth inhibition. A value of 0 means no net growth occurred over the course of the experiment. A value of -40 indicates 40% of cells at the beginning of the experiment died by the end of the experiment. A value of -100 means all cells are dead at the end of the experiment.
# NCI-60 Human Tumor Cell Lines Screen was performed using the standard one-dose NCI protocol, which is described in more detail at https://dtp.cancer.gov/discovery_development/nci-60/default.htm.
# Compounds with GIPRCNT values below 10 were considered active. Activity score was based on GIPRCNT using the following formula: […]
# Score is 0 for GIPRCNT values of 100 or above, 50 for GIPRCNT values of 0, and 100 for GIPRCNT values of -100.
row,Compound,growth
1,Fc1ccc2c(c1)c(-c1nc(-c3c[nH]c4ncccc34)cs1)cn2CCCN1CCCCC1,88.3% (inactive)
2,N=C(N)N=Nc1ccc(O)cc1,116% [100 µM] (inactive)
3,Fc1ccc(NCc2nnc(-c3ccc(Cl)cc3)o2)cc1,86.9% (inactive)
4,Nc1c2c(nc3ccc(Cl)cc13)CC(c1ccc(O)cc1)CC2=O (stereo not given),91.9% (inactive)
5,COc1cccc(-c2nn(-c3ccccc3)cc2-c2ccnc(NCCNS(=O)(=O)c3ccc(Cl)cc3)c2)c1,56.2% (inactive)
6,O=C(CI)Nc1ccc(O)c2ccccc12,18.5% (inactive)
7,COc1cccc(-c2nn(-c3ccccc3)cc2-c2ccnc(NCCNS(=O)(=O)c3ccccc3)c2)c1,72.3% (inactive)
8,NS(=O)(=O)c1ccc(CCNC(=O)/C=C/c2ccc(Cl)cc2)cc1,98.5% (inactive)
9,CC(=O)Cc1nsc(NC(=O)c2ccoc2COc2ccccc2)n1,94.1% (inactive)
10,CCCCC[C@H]1C/C=C2/C(=O)C(Cl)=C[C@@H]2C/C=C\CCCC(=O)O1,-64.9% (active)
11,COc1ccc(NC(=S)N/N=C/c2ccccc2SSCCC(=O)OC[C@H]2O[C@H](O)[C@H](O)[C@@H](O)[C@@H]2O)cc1,100% (inactive)
12,Cn1cc(-c2csc(-c3cn(CCCN4CCCCC4)c4ccc(F)cc34)n2)c2cccnc21,91.8% (inactive)
13,NC1=NN(c2ccccc2)C(=O)/C1=C/c1ccc(Cl)cc1,98.1% (inactive)
14,COc1ccc(/C=C/C(=O)NCC(C)O)cc1 (stereo not given),89.2% (inactive)
15,CC[C@]12C=CCN3CC[C@@]4(c5cc([C@H]6CCC(=O)N6)c(OC)cc5N(C)[C@H]4[C@@](O)(C(=O)OC)[C@@H]1OC(C)=O)[C@@H]32,88.4% [2.5 µM] (inactive)
16,Cc1ccc(-c2nc([P+](c3ccccc3)(c3ccccc3)c3ccccc3)c(N3C[C@H]4C[C@H](C3)c3cccc(=O)n3C4)o2)cc1,105% (inactive)
17,O=S(=O)(NCCNc1cc(-c2cn(-c3ccccc3)nc2-c2cccc(O)c2)ccn1)c1ccc(Br)cc1,50% (inactive)
18,CC1(C)C(=O)/C(=C\c2ccco2)C[C@]2(C)[C@H]3CC[C@@H]4[C@@H](C(=O)/C=C/c5ccco5)CC[C@@]4(C)[C@]3(C)CC[C@@H]12,115% (inactive)
19,COc1cc2c(cc1OC)C(=O)/C(=C/c1cc(-c3ccc4c(c3)OCO4)n[nH]1)C2,37.9% (inactive)
20,Cc1ccc(Nc2c(C(N)=O)cnc3ccc(S(=O)(=O)Nc4cc(C)on4)cc23)cc1,99.5% (inactive)

row,Compound,growth
1,CCN(CC)C(=O)CCCCCn1c2ccccc2c2c3c(c4c5ccccc5[nH]c4c21)C(=O)N(O)C3=O,104% (inactive)
2,NCCn1cc(-c2nc(-c3c[nH]c4ncccc34)cs2)c2ccccc21,102% (inactive)
3,CCOC(=O)c1ccc2c(c1)[n+](=O)c(C(=O)C1CCCS1)c(C(F)(F)F)n2[O-] (stereo not given),-79.8% (active)
4,O=C1/C(=C\c2ccco2)SC(=S)N1CCc1ccc(O)cc1,103% (inactive)
5,COc1ccc(O)c(-c2cc(-c3ccc(Cl)cc3)c(C#N)c(=O)[nH]2)c1,106% (inactive)
6,O=C1CCC/C=C\C[C@H]2C=C(Cl)C(=O)/C2=C/C[C@H](CCCCC(F)(F)F)OC(=O)CCC/C=C\C[C@H]2C=C(Cl)C(=O)/C2=C/C[C@H](CCCCC(F)(F)F)O1,-33.6% [7.5 µM] (active)
7,CCCCC[C@H]1CC=C2C(=O)C(Cl)=C[C@@H]2CC=CCCCC(=O)O[C@@H](CCCCC)CC=C2C(=O)C(Cl)=C[C@@H]2CC=CCCCC(=O)O[C@@H](CCCCC)CC=C2C(=O)C(Cl)=C[C@@H]2CC=CCCCC(=O)O1,144% [8 µM] (inactive)
8,CC1=CC(=O)N(c2cccc3c(N4C(=O)C=C(C)C4=O)cccc23)C1=O,109% (inactive)
9,CN(C)c1cccc2[nH]c(-c3[nH]ncc3Nc3ccnc(N)n3)nc12,-1.19% (active)
10,Cc1cccc(C)c1NC(=O)CSC(=S)N1CCN(CCOCCO)CC1,96.9% (inactive)
11,CN1CCN(CC#CCn2c3c(c4ccccc42)C[C@]2(C)[C@H]4CC[C@@H]5[C@H]6[C@H]7OC(=O)[C@@]6(CCC7(C)C)CC[C@@]5(C)[C@]4(C)CC[C@H]2C3(C)C)CC1,112% (inactive)
12,C/C(=N\Nc1ccc2ccccc2n1)c1ccccn1,24% (inactive)
13,CC(C)=CCC/C(C)=C/CC/C(C)=C/CC/C(C)=C/CSC[C@H](NC(=O)CCCCCN1CCN(C)CC1)C(=O)NC1CCCCC1,85% (inactive)
14,Nc1c(C(=O)Nc2cccc(Cl)c2)sc2ncc(Cl)cc12,88.8% (inactive)
15,CC(=O)OC(C)COc1ccc(-c2ccccc2)cc1 (stereo not given),96.8% (inactive)
16,O=C(/C=C/c1ccc2ccccc2c1)Nc1ncc(Cc2ccccc2)s1,49.5% (inactive)
17,COc1cc(-c2cc(-c3nc4ccc(F)cc4[nH]3)[nH]n2)cc(OC)c1OC,88.5% (inactive)
18,Clc1ccc2c(NCCNc3nc(-c4ccccc4)cc(-c4ccccc4)n3)ccnc2c1,-79.7% (active)
19,Cc1cc2nc3c4cc(O)ccc4n(CCN(C)C)c3nc2cc1C,-11.6% (active)
20,CC(C)(C)c1nc(-c2ccc(O)c(O)c2)cs1,91% (inactive)
